From PMC5700166 come the findings set out here.

Residue numbers refer to the chain shown, from its start.

Assay in all cases: protein-binding microarray (PBM); PBM: ~300 nM protein, 6 mM HEPES pH 7.8, 80 mM KCl, 0.5 mM EDTA, 0.5 mM EGTA, 6% glycerol, 35 ng/ul poly-dIdC, 1% milk, 1 h, room temperature; Ap Aiptasia and Nv Nematostella (sea anemones) / Co Capsaspora / Aq Amphimedon (sponge) / Dm Drosophila / Hu human; RHD is the Rel homology domain; high values mean tight binding
What all share (conditions): dsDNA, one strand shown

The target of assay [1] is T1, GST-Ap-NF-kB RHD (Exaiptasia pallida (Aiptasia), UniProt A0A913YAJ5 2-422).
T1 sequence: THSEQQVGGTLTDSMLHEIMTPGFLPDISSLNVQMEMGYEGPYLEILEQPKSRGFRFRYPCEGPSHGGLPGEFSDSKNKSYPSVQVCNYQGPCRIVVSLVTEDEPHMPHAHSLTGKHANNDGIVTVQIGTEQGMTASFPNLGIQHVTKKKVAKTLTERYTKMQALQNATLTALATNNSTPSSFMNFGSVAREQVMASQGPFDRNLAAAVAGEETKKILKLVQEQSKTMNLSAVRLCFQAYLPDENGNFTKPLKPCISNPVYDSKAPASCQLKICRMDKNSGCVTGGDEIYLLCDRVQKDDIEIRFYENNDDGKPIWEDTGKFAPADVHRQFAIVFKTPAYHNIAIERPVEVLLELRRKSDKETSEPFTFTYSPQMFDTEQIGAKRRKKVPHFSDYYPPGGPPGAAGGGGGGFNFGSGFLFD

The target in assay [2] is T2, GST-Nv-NF-kB (Cys allele) (Nematostella vectensis, UniProt E5G601 2-411).
T2 sequence: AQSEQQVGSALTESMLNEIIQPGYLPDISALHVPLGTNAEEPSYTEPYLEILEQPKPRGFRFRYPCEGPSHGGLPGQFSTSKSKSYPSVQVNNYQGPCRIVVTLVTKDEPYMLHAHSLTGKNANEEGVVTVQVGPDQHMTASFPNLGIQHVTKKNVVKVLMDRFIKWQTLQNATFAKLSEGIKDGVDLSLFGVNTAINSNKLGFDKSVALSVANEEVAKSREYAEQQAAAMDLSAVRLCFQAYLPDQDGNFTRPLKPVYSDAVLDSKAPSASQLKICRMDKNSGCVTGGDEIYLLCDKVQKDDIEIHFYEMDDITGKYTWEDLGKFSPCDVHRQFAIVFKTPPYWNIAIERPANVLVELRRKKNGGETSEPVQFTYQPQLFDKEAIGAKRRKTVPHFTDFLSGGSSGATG

Assay [3] addresses T3, GST-Nv-NF-kB (Ser allele) (Nematostella vectensis, UniProt A7UNT2 2-411).
T3 sequence: T2 sequence with Q21R, C66S, S207N, E215Q, V217A, E225K, A268E, D399E

Assay [4] has as its target T4, GST-Co-NF-kB (Capsaspora owczarzaki, UniProt F1ARL5 200-546).
T4 sequence: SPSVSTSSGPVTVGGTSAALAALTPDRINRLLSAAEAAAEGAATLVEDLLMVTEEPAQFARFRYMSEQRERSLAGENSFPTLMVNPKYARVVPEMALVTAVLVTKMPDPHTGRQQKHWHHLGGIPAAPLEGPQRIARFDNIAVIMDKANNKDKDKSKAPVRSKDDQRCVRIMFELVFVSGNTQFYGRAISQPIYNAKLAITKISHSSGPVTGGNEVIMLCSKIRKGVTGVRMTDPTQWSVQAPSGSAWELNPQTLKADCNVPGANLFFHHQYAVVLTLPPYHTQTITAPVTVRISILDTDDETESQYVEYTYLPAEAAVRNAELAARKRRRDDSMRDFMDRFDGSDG

Assay [5] concerns the target T5, GST-Dm-Relish (Drosophila melanogaster, UniProt Q94527 99-473).
T5 sequence: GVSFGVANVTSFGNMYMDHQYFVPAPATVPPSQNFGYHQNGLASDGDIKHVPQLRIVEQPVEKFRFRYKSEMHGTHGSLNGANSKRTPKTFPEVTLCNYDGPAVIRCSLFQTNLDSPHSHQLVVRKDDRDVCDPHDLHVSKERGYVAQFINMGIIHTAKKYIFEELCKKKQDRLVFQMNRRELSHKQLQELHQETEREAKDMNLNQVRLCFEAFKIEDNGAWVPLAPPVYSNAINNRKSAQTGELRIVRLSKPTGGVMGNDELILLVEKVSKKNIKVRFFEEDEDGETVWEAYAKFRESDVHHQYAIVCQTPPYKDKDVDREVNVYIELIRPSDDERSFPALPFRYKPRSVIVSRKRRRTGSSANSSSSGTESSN

Assay [6] deals with T6, GST-Aq-NF-kB (Amphimedon queenslandica, UniProt A9Y5G7 2-389).
T6 sequence: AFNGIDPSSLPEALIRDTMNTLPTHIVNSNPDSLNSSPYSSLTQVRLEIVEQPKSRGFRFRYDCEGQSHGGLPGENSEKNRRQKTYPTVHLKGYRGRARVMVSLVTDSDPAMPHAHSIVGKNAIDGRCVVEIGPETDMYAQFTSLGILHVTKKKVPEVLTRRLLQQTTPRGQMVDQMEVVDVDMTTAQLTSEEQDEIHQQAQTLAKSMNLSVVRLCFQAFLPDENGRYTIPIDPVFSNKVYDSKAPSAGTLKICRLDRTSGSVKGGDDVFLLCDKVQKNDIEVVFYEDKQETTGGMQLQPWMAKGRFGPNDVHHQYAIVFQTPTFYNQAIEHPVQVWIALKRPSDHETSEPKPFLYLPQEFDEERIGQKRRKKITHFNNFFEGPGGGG

The target in assay [7] is GST-Hu-p50 (Homo sapiens, UniProt P19838 7-356).
Sequence of GST-Hu-p50 (P19838 7-356): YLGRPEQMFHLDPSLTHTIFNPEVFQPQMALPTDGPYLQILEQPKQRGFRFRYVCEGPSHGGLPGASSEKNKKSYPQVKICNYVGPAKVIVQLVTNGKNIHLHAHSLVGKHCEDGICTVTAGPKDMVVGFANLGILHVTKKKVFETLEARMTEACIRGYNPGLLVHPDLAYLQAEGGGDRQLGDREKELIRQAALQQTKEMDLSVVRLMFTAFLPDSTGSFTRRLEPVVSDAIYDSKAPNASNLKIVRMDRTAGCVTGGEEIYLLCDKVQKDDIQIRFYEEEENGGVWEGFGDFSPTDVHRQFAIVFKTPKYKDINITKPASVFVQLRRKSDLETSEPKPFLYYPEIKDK

For the sequence “CCGATTAACATCAATACTCCCCCTGATGTTAATCGGGTCTTGATTCGCTTGACGCTGCTG”, the binding signal in assay [1] was 6.61 z-score; in assay [2], 5.41 z-score; in assay [3], 6.73 z-score; in assay [4] it was 8.03 z-score; in assay [5], 3.95 z-score; in assay [6], 4.97 z-score. In assay [7], this sequence registered a binding signal of 6.4 z-score.

Turning to “CCGATTAACATCAGCTAATTCCCTGATGTTAATCGGGTCTTGATTCGCTTGACGCTGCTG”, the binding signal in assay [1] worked out at 1.96 z-score; in assay [2], 3.33 z-score; in assay [3], 3.36 z-score; in assay [4], 1.82 z-score; in assay [5], 1.18 z-score; in assay [6], 3.15 z-score. This sequence yielded a binding signal in assay [7] of 2.27 z-score.

Consider “CCGATTAACATCAGGGGGCGGGATGATGTTAATCGGGTCTTGATTCGCTTGACGCTGCTG”, for which the binding signal in assay [1] came to 3.64 z-score; in assay [2], 4 z-score; in assay [3], 3.53 z-score; in assay [4] it was 2.28 z-score; in assay [5], 3.49 z-score; in assay [6] it was 4.03 z-score. For the same sequence, the binding signal in assay [7] was 4.21 z-score.

As to “CCGATTAACATCAGGACTCCCCCTGATGTTAATCGGGTCTTGATTCGCTTGACGCTGCTG”, the binding signal in assay [1] was determined as 8.82 z-score; in assay [2] it was 7.17 z-score; in assay [3], 6.45 z-score; in assay [4], 4.97 z-score; in assay [5], 8.9 z-score; in assay [6], 9.21 z-score. In assay [7], this sequence registered a binding signal of 6.59 z-score.

As to “CCGATTAACATCAACATTCCCCCTGATGTTAATCGGGTCTTGATTCGCTTGACGCTGCTG”, the binding signal in assay [1] came out at 7.55 z-score; in assay [2], 8.25 z-score; in assay [3], 8.8 z-score; in assay [4], 9.34 z-score; in assay [5] it was 4.3 z-score; in assay [6], 6.29 z-score. Moreover, the binding signal in assay [7] came to 6.48 z-score.

In the case of “CCGATTAACATCAGATTTCCCCATGATGTTAATCGGGTCTTGATTCGCTTGACGCTGCTG”, the binding signal in assay [1] is 7.4 z-score; in assay [2], 8.26 z-score; in assay [3], 9.52 z-score; in assay [4], 8.5 z-score; in assay [5], 3.76 z-score; in assay [6] it was 5.45 z-score. This sequence registered a binding signal in assay [7] of 6.16 z-score.

For “CCGATTAACATCACAGTTTCCCCTGATGTTAATCGGGTCTTGATTCGCTTGACGCTGCTG”, the binding signal in assay [1] was 6.64 z-score; in assay [2] it was 7.28 z-score; in assay [3], 10.3 z-score; in assay [4] it was 7.74 z-score; in assay [5], 3.35 z-score; in assay [6], 4.9 z-score. For the same sequence, the binding signal in assay [7] is 5.61 z-score.

For the sequence “CCGATTAACATCAGGGAATTCTATGATGTTAATCGGGTCTTGATTCGCTTGACGCTGCTG”, the binding signal is 5.04 z-score in assay [1]; 6.52 z-score in assay [2]; 6.75 z-score in assay [3]; 3.81 z-score in assay [4]; 3.59 z-score in assay [5]; 5.61 z-score in assay [6]. Besides, the binding signal in assay [7] amounted to 4.8 z-score.

For the sequence “CCGATTAACATCACAGAATCCCCTGATGTTAATCGGGTCTTGATTCGCTTGACGCTGCTG”, the binding signal was 8.13 z-score in assay [1]; 8.87 z-score in assay [2]; 11.1 z-score in assay [3]; 3.42 z-score in assay [4]; 7.58 z-score in assay [5]; 6.21 z-score in assay [6]. This sequence returned a binding signal in assay [7] of 6.89 z-score.

For the sequence “CCGATTAACATCAAGGGGGGGCGTGATGTTAATCGGGTCTTGATTCGCTTGACGCTGCTG”, the binding signal came to 4.19 z-score in assay [1]; 4.66 z-score in assay [2]; 4.86 z-score in assay [3]; 3.83 z-score in assay [4]; 3.7 z-score in assay [5]; 4.52 z-score in assay [6]. This sequence returned a binding signal in assay [7] of 4.17 z-score.

As to “CCGATTAACATCAAGCACCCCCCTGATGTTAATCGGGTCTTGATTCGCTTGACGCTGCTG”, the binding signal amounted to 5 z-score in assay [1]; 3.3 z-score in assay [2]; 3.81 z-score in assay [3]; 3.39 z-score in assay [4]; 4.97 z-score in assay [5]; 4.27 z-score in assay [6]. In assay [7], this sequence came in with a binding signal of 4.29 z-score.

Turning to “CCGATTAACATCAGGGGGATTTATGATGTTAATCGGGTCTTGATTCGCTTGACGCTGCTG”, the binding signal in assay [1] was 8.91 z-score; in assay [2] it was 9.22 z-score; in assay [3], 10 z-score; in assay [4], 6.7 z-score; in assay [5] it was 8.87 z-score; in assay [6], 7.3 z-score. Also, in assay [7], the binding signal is 7.42 z-score.
